Data from PubChem BioAssay AID1159580 (chemical genetic matrix, 2015).
Out of some 5,500 compounds screened, about 2,000 (36%) were called active. Roughly 18% stayed inconclusive and do not appear here. Cut-off read from the data, not from the text of the source: active = normalized growth mostly below about 0.91 (no sharp cut-off); inconclusive = no clear call, values can overlap the other calls; inactive = mostly above about 0.92. This is one part of the list.

Test: chemical genetic growth profiling, strain panel (AID 1159580);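 note: tested at 20 µM; growth read once vehicle control cultures reached saturation at 30 °C; 1 = growth at the plate median or of vehicle wells; lower values mean less growth of the strain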
Settings: S. cerevisiae deletion strains, growth OD

Measured: normalized growth

C[C@H]1CC2C3CCC4=CC(=O)C=C[C@]4(C)[C@@]3(Cl)[C@@H](O)C[C@]2(C)[C@@]1(O)C(=O)CO (stereo partly drawn)
inactive: locus YAL013W, strain DEP1, stronger effect = lower value 0.982 | locus YAL040C, strain CLN3, stronger effect = lower value 1.03 | locus YCL061C, strain MRC1 (second series), stronger effect = lower value 1.01 | locus YER002W, strain NOP16, stronger effect = lower value 0.997 | locus YGR078C, strain PAC10, stronger effect = lower value 0.989 | locus YGR229C, strain SMI1, stronger effect = lower value 0.994 | locus YJR075W, strain HOC1, stronger effect = lower value 1.01 | locus YMR263W, strain SAP30, stronger effect = lower value 1.01 | locus YNL153C, strain GIM3, stronger effect = lower value 0.981 | locus YNL175C, strain NOP13, stronger effect = lower value 0.994 | locus YNL197C, strain WHI3, stronger effect = lower value 0.934 | locus YNL224C, strain SQS1, stronger effect = lower value 0.967 | locus YOR083W, strain WHI5 (second series), stronger effect = lower value 0.954
